This passage reports growth results from PubChem BioAssay (NCI).

Test systems include DU-145 prostate; K-562 leukemia; MALME-3M melanoma; MDA-MB-231 breast; RXF 393 renal; SF-268 CNS; SF-295 CNS; SF-539 CNS; UACC-257 melanoma; M14 melanoma; HCT-15 colon; HT29 colon; SNB-75 CNS; SNB-19 CNS; U251 CNS; PC-3 prostate; SK-MEL-5 melanoma; UACC-62 melanoma; LOX IMVI melanoma; SK-MEL-28 melanoma.
Assay in all cases: NCI-60 one-dose screen, 48 h (100 = growth as untreated, 0 = no growth, -100 = all killed)
Conditions in all cases: 10 µM unless noted

SMILES strings stand for the structures. The panel holds about 83,000 compounds, 20% with a hit somewhere; the sample as a whole holds those more often.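 Activity criterion: percent growth below 10, measured after cells in 96-well plates were exposed to a single compound concentration for 48 hours.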 Values without a mark were called inactive. Activity calls are given as the source filed them.

As for `O=S(=O)(NCCCNc1nccc(-c2[nH]c(-c3ccccc3)nc2-c2ccc(F)c(O)c2)n1)c1ccc(C(F)(F)F)cc1`, the growth in the assay with DU-145 prostate is 79.9%; in the assay on K-562 leukemia, 9.88% (active); in the assay on MALME-3M melanoma it was -5.99% (active); with MDA-MB-231 breast, 67.1%; with RXF 393 renal it was 24.5%; in the assay on SF-268 CNS, 54%. Further, the growth with SF-295 CNS was 31.3%; in the assay with SF-539 CNS it was 31.1%; in the assay on UACC-257 melanoma, 24.6%; in the assay with M14 melanoma it was 3.88% (active); with HCT-15 colon it was 38.1%; with HT29 colon, 94.9%. In addition, the growth was -0.845% (active) with SNB-75 CNS; 43.2% in the assay on SNB-19 CNS; 33.5% in the assay with U251 CNS; 40.8% in the assay on PC-3 prostate; -0.786% (active) with SK-MEL-5 melanoma; 2.32% (active) in the assay on UACC-62 melanoma. The growth in the assay with LOX IMVI melanoma is 46.3%; with SK-MEL-28 melanoma, 30.1%.

For `CN(C)c1ccc(-c2cc(-c3c[nH]c4ccccc34)nc(N)c2C#N)cc1`, the growth with DU-145 prostate is 49.2%; with K-562 leukemia it was 17.5%; with MALME-3M melanoma it was 64.4%; with MDA-MB-231 breast it was 36%; with RXF 393 renal it was 2.37% (active); in the assay with SF-268 CNS it was 52.3%. Also, the growth is 26.8% in the assay with SF-295 CNS; 37.5% in the assay on SF-539 CNS; 56.9% in the assay with UACC-257 melanoma; -27.1% (active) in the assay with M14 melanoma; 11.9% in the assay on HCT-15 colon; 11.3% in the assay with HT29 colon. The growth with SNB-75 CNS was 21.1%; with SNB-19 CNS it was 40.7%; with U251 CNS it was 26.5%; in the assay on PC-3 prostate it was 37%; in the assay with SK-MEL-5 melanoma it was 29.8%; in the assay with UACC-62 melanoma, 42%. Further, the growth in the assay with LOX IMVI melanoma was 11.3%; in the assay on SK-MEL-28 melanoma it was 59.8%.

Turning to `CN1CCN(CCNc2nc(-c3cccc(NS(=O)(=O)c4cccc5c(N(C)C)cccc45)c3)cs2)CC1`, the growth was 81.8% with DU-145 prostate; 10.6% in the assay with K-562 leukemia; 44% in the assay on MALME-3M melanoma; 64.8% in the assay with MDA-MB-231 breast; 61.6% in the assay on RXF 393 renal; 82.7% in the assay on SF-268 CNS. In addition, the growth with SF-295 CNS is 42.6%; in the assay with SF-539 CNS, 68.1%; in the assay with UACC-257 melanoma, 53.9%; in the assay with M14 melanoma, 62.9%; in the assay with HCT-15 colon, 18.5%; in the assay with HT29 colon, 71.6%. Further, the growth in the assay on SNB-75 CNS is 73.8%; in the assay with SNB-19 CNS it was 75.5%; with U251 CNS, 65.9%; with PC-3 prostate it was 65.5%; in the assay on SK-MEL-5 melanoma, 12.2%; in the assay on UACC-62 melanoma, 65.7%. Also, the values for the growth in the assay with LOX IMVI melanoma and in the assay with SK-MEL-28 melanoma were 38.1% and 40.2%, respectively.

In the case of `Cc1ccc2c(n1)C(=O)C(Cl)=C(Nc1cc(C(F)(F)F)cc(C(F)(F)F)c1)C2=O`, the growth in the assay with DU-145 prostate is 95.3%; in the assay on K-562 leukemia it was 4.18% (active); in the assay with MALME-3M melanoma it was 47.9%; in the assay with MDA-MB-231 breast it was 87.1%; in the assay on RXF 393 renal, 74.5%; with SF-268 CNS, 87.1%. The growth in the assay with SF-295 CNS is 95.7%; in the assay on SF-539 CNS, 93.9%; in the assay on UACC-257 melanoma it was 75.2%; in the assay on M14 melanoma, 89.9%; in the assay on HCT-15 colon, 6.82% (active); in the assay with HT29 colon it was 102%. Also, the growth is 98.3% with SNB-75 CNS; 90.6% in the assay with SNB-19 CNS; 85.2% in the assay on U251 CNS; 80.5% with PC-3 prostate; 77% in the assay with SK-MEL-5 melanoma; 79.9% with UACC-62 melanoma. Further, the figures for the growth in the assay on LOX IMVI melanoma and in the assay with SK-MEL-28 melanoma were 66.2% and 88.7%, respectively.

Take `C#CCn1cc(/C=N/Nc2nc(-c3ccc(Br)cc3)cs2)c2ccccc21`: the growth with DU-145 prostate was 114%; in the assay on K-562 leukemia, 110%; in the assay with MALME-3M melanoma, 100%; with MDA-MB-231 breast it was 95.8%; in the assay on RXF 393 renal, 105%; in the assay with SF-268 CNS, 108%. For the same compound, the growth in the assay with SF-295 CNS was 97.6%; in the assay on SF-539 CNS, 93%; with UACC-257 melanoma it was 105%; in the assay on M14 melanoma it was 93.9%; with HCT-15 colon, 95.3%; in the assay on HT29 colon, 104%. In addition, the growth in the assay with SNB-75 CNS is 95.4%; in the assay with SNB-19 CNS it was 96.6%; with U251 CNS it was 101%; in the assay on PC-3 prostate it was 91.7%; with SK-MEL-5 melanoma it was 98.7%; with UACC-62 melanoma it was 91.5%. Also, the figures for the growth in the assay on LOX IMVI melanoma and in the assay on SK-MEL-28 melanoma were 94.4% and 103%, respectively.

As to `CC1(C)CC[C@]23CC[C@]4(C)[C@H](CC[C@@H]5[C@@]6(C)CC[C@H](NCO)C(C)(C)[C@@H]6CC[C@]54C)[C@H]2[C@H]1OC3`, the growth in the assay with DU-145 prostate is 14.8%; in the assay on K-562 leukemia it was 4.93% (active); with MALME-3M melanoma, 93.5%; in the assay with MDA-MB-231 breast, 19.7%; in the assay on RXF 393 renal, 56.3%; with SF-268 CNS, 77%. In addition, the growth with SF-295 CNS is 59.6%; in the assay with SF-539 CNS, 69%; in the assay with UACC-257 melanoma it was 103%; with M14 melanoma it was 35.9%; in the assay with HCT-15 colon it was -13.5% (active); in the assay on HT29 colon it was 17.9%. For the same compound, the growth in the assay on SNB-75 CNS was 86.5%; in the assay on SNB-19 CNS, 36.9%; in the assay on U251 CNS, 1.32% (active); with PC-3 prostate, 75%; with SK-MEL-5 melanoma, 97.7%; in the assay with UACC-62 melanoma, 99.6%. Also, the values for the growth in the assay with LOX IMVI melanoma and in the assay with SK-MEL-28 melanoma were -89.9% (active) and 89.5%, respectively.

As for `COc1ccc([C@@H]2C(=O)N(c3cc(OC)c(OC)c(OC)c3)[C@H]2c2ccc(OC)c(O)c2)cc1`, the growth was 10.9% in the assay on DU-145 prostate; 12.7% in the assay on K-562 leukemia; 69.5% with MALME-3M melanoma; 28.8% with MDA-MB-231 breast; 16.7% in the assay on RXF 393 renal; 25.2% in the assay on SF-268 CNS. In addition, the growth in the assay on SF-295 CNS is 17.9%; in the assay with SF-539 CNS, 5.74% (active); in the assay with UACC-257 melanoma, 56.6%; in the assay with M14 melanoma it was 12.6%; in the assay with HCT-15 colon it was 10.8%; in the assay with HT29 colon it was -12% (active). The growth was 43.1% with SNB-75 CNS; 29.7% in the assay on SNB-19 CNS; 19.3% with U251 CNS; 29.8% in the assay with PC-3 prostate; -22.9% (active) in the assay on SK-MEL-5 melanoma; 29.2% with UACC-62 melanoma. Besides, the growth with LOX IMVI melanoma was 19.4%; in the assay with SK-MEL-28 melanoma, 67.8%.

As to `COc1cc(/C=C2/C(=O)Nc3ccc(Cl)cc32)ccc1OCc1ccc(Cl)cc1`, the growth in the assay on DU-145 prostate is 89.5%; in the assay on K-562 leukemia it was 88.6%; with MALME-3M melanoma it was 82.3%; with MDA-MB-231 breast, 86.9%; in the assay on RXF 393 renal, 93.4%; with SF-268 CNS, 90.2%. Also, the growth in the assay on SF-295 CNS is 97.7%; in the assay with SF-539 CNS, 92.2%; in the assay on UACC-257 melanoma it was 102%; with M14 melanoma, 96.4%; with HCT-15 colon, 86.5%; in the assay with HT29 colon, 94.1%. The growth was 77.7% in the assay on SNB-75 CNS; 91.3% in the assay with SNB-19 CNS; 50.7% with U251 CNS; 84.2% in the assay with PC-3 prostate; 89.2% in the assay on SK-MEL-5 melanoma; 70.2% with UACC-62 melanoma. The results for the growth in the assay with LOX IMVI melanoma and in the assay on SK-MEL-28 melanoma were 68.3% and 103%, respectively.
